Assay outcomes (PubChem)
Shown are actives, neighbours in structure and some others; about 3.7% of the full set was active somewhere.
BoNT-A LC inh2: inhibitors of Botulinum neurotoxin A light chain protease; 360,000 compounds, 0.17% hits; inhibition, % at 10 µM; AID 588499; multiplex microsphere protease substrate cleavage, flow cytometry
BoNT F protease: blocks Botulinum neurotoxin F light chain protease; Multiplex microsphere protease cleavage assay, flow cytometry; 360,000 compounds, 0.22% hits; inhibition, % at 10 µM; in the data active means inhibition above about 35%, passing the limit was not always enough; inconclusive means no clear call, values can overlap the other calls
Bead autofluor: counter-screen for toxin protease inhibitors: compound fluorescence; compound autofluorescence counterscreen, microsphere flow cytometry; hits give high values; 360,000 compounds, 3.1% hits; fluorescence intensity (no concentration beside the values); AID 624483; in the data active means fluorescence intensity above about 16000; inconclusive means no clear call, values can overlap the other calls
Anthrax LF inh2: inhibitors of Bacillus anthracis lethal factor protease. multiplex microsphere protease cleavage assay, LF. inhibition, % at 10 µM. 360,000 compounds, 0.12% hits. AID 588501
MazEF act: increases E. coli MazEF RNase cleavage of RNA. P0AE70. FAM/BHQ RNA-DNA oligo cleavage fluorescence, 5 h. activation, % at 20 µM. 350,000 compounds, 0.32% hits; in the data active means activation above about 50%
Target sequence (P0AE70 whole entry, looked up): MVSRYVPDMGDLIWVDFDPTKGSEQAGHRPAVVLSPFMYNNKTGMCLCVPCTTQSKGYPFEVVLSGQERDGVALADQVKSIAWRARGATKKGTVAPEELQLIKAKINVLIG
Of the large screens only hits and unclear results are named; the others gave an inactive call. Unless noted, no stated cut-off is given here; in the data, active means inhibition above about 30%; inconclusive means no clear call, values can overlap the other calls; inactive means below that.

CC(C)(C)c1nc(CN2CCCCC2)cc(CN2CCCCC2)c1O	none
c1ccc(CN2CCOCCOCCOCC2)cc1	BoNT F protease inconclusive
N#CCCN(CCC#N)C(=O)COc1ccc(Cl)cc1Cl	Bead autofluor 18547
CCN(CC)c1ccc(/C=c2\sc3nnc(-c4ccccc4Cl)n3c2=O)cc1	BoNT-A LC inh2 176, BoNT F protease 125, Anthrax LF inh2 80
CCOC(=O)C1=CN(Cc2cccc(F)c2)S(=O)(=O)N(C)C1c1cccc(OC)c1 (stereo not given)	MazEF act 50
CC1(C(=O)Nc2ccc(F)c(Cl)c2)Cc2c(-c3ccccc3)ccnc2O1 (stereo not given)	none (no result: MazEF act)
CCCn1c(SCC(=O)NCc2ccc(Cl)cc2)n[nH]c1=O	none
Cc1ccc(-c2cc(-c3ccc4c(c3)OCO4)c(C#N)c(N)n2)o1	none
CC(C)(C)NC(=O)CSc1nc2ccc(Nc3nc(N4CCOCC4)nc(N4CCOCC4)n3)cc2s1	none
O=C(Nc1ccon1)c1ccccc1F	Bead autofluor 23297
Cc1nc(NCc2ccco2)c2c(C)c(C)sc2n1	Bead autofluor 16784
CCN(CC)CCCNC(=O)Cn1nc(-c2ccccc2)ccc1=O	Bead autofluor 20162
Nc1c(C(=O)C2CC2)sc2nc(-c3ccccc3)cc(C(F)(F)F)c12	MazEF act active
NC1CCCCC1N=Cc1c(O)n(CCc2ccc(F)cc2)c(=O)[nH]c1=O (stereo not given)	BoNT F protease 45, Bead autofluor inconclusive
C=CCn1c(=O)[nH]c2cc(C(=O)N3CCN(c4cc(C)ccc4C)CC3)ccc2c1=O	Bead autofluor 16226
COc1ccc(NC(=O)CCN2CCOCC2)c(OC)c1	none
N#C/C(=C\c1ccc(-c2ccccc2[N+](=O)[O-])o1)C(N)=O	none
CCOc1ccc(C(=O)N2CCC(C(=O)c3ccc4c(c3)OCCO4)CC2)cc1	Bead autofluor 17361
C=CCn1c(SCC(=O)O)nnc1-c1ccccc1	Bead autofluor 22122
CCOC(=O)[C@@H]1[C@H]2COc3cc(OC)ccc3[C@@H]2N2C(=O)N(c3ccc(F)cc3)C(=O)[C@@]12C	none
O=C(NCc1ccco1)c1ccc(-c2ccc(F)c(F)c2)c2ccoc12	none (no result: MazEF act)
COc1cccc(C(=O)Nc2cc(C)on2)c1	none
O=C(COc1ccccc1)NNc1c2ccccc2nc2ccccc12	none
O=C(c1ccc(Cl)c(S(=O)(=O)N2CCOCC2)c1)N(Cc1ccco1)Cc1cccs1	none
CC(=O)c1ccc(N2CCN(C(=O)c3ccc4c(=O)n(-c5ccccc5)c(=O)[nH]c4c3)CC2)cc1	Bead autofluor 22374
CCOc1ccc2[nH]cc(C(=O)NCc3ccccc3)c(=O)c2c1	BoNT F protease inconclusive
Cc1cc(C(C)(C)C)cc(S(=O)(=O)Nc2ccc(O)c(C(=O)O)c2)c1C	BoNT-A LC inh2 inconclusive, Bead autofluor 20140
O=S(=O)(c1ccccc1C(F)(F)F)N1CCN(S(=O)(=O)c2ccccc2C(F)(F)F)CC1	Bead autofluor 22001
CCN(C)C1CN(Cc2cn(Cc3cccc(Cl)c3)nn2)S(=O)(=O)C1 (stereo not given)	none (no result: MazEF act)
O=C1CC(c2ccco2)CC(O)=C1C=Nc1cc(Cl)ccc1O (stereo not given)	none
CCc1nnc2sc(-c3cc(-c4ccccc4)nc4ccccc34)nn12	Bead autofluor 19922
O=C(NCc1ccc2c(c1)OCO2)c1c[nH]c2ccc(S(=O)(=O)N3CCOCC3)cc2c1=O	Bead autofluor 21299
CCn1c(C)c(C(C)=O)c(N2CCN(C(c3ccccc3)c3ccccc3)CC2)nc1=S	none
Cc1ccc(NC(=O)CN(C)S(=O)(=O)c2cccc3nsnc23)cc1	none
C=CCn1c(COc2ccccc2-c2ccccc2)nnc1SCC(=O)NC(=O)NCc1ccco1	Bead autofluor 21241
Cc1ccccc1CN1CCNC1=O	Bead autofluor 19805
CCn1c(-c2cccnc2Cl)nc2ccccc21	Bead autofluor 23168
NC(=O)CSc1nnc(NC(=O)c2ccc(S(=O)(=O)N3CCCCC3)cc2)s1	none
N#CCCN(Cc1ccccc1)C(C(=O)NC1CCCCC1)C1CC1 (stereo not given)	none (no result: MazEF act)
Cn1c(=O)n(CCC(=O)O)c2ccccc21	none
Cc1cccc(CC(=O)NCCn2c(C)cc3ccccc32)c1	BoNT-A LC inh2 89
COc1ccc(S(=O)(=O)N2CCCCC2)cc1NC(=O)c1cccc(S(=O)(=O)N2CCOCC2)c1	Bead autofluor inconclusive
COc1ccc(-c2n[nH]c(C)c2-c2cnn(-c3ccccc3)c2)c(O)c1	BoNT-A LC inh2 inconclusive, Bead autofluor 19850
COC(=O)[C@@H](NC(=O)Nc1ccc2c(c1)OCCO2)C(C)C	none
O=C(c1ccc2c(c1)OCO2)N1CCCc2ccccc21	none
CCOC(=O)Nc1nc(-c2ccc(Cl)cc2Cl)cs1	none
CC1(C(=O)NC2CCCCCCC2)CC1(Cl)Cl (stereo not given)	Bead autofluor 17224
CC1=C(C(=O)Nc2ccccc2)C(c2ccc(C)o2)n2ncnc2N1 (stereo not given)	none
O=c1cc[nH]c2cccc(Cc3ccccc3)c12	Bead autofluor 24296
Cc1ccc(C(=O)Cn2c(C)cc(C)c(C#N)c2=O)cc1	none
CN(C)S(=O)(=O)c1cccc(-n2sc3ccccc3c2=O)c1	BoNT-A LC inh2 33.1
CCOc1cccc2sc(=NC(=O)c3ccc(S(=O)(=O)N4CCOCC4)cc3)n(C)c12	Bead autofluor 22851
CC(C)CNC(=S)NNC(=O)c1ccc2c(c1)OCO2	Bead autofluor 17145
CCOC(=O)C1=C(O)c2ccccc2C(=O)/C1=C\c1ccc(C)cc1	MazEF act 151
CCCCn1c(=O)c(CC(C)=O)nc2ccccc21	none
COc1ccc(-n2c(SCC(=O)N3CCCCC3)nc(O)cc2=O)cc1	Bead autofluor 21636
O=C(c1cc(-c2cccs2)nc2ccccc12)N1CCN(S(=O)(=O)c2ccccc2)CC1	Bead autofluor 16484
COc1cc(OC)cc(C(=O)NCC(=O)OCC(=O)NCc2ccco2)c1	none
CC(=O)Nc1nc(COc2ccccc2)cs1	none
CC(C)Cn1c(SCc2nc3ccccc3c(=O)[nH]2)nc2ccccc2c1=O	Bead autofluor 19467
O=c1c2cc(C(F)(F)F)ccc2sn1-c1ccccc1	none
CCOC(=O)/C(=C/c1ccc(OC(=O)c2ccccc2)cc1)C(C)=O	none
CCCCCCOC(=O)C(C#N)c1nc2ccccc2nc1N1CCOCC1 (stereo not given)	Bead autofluor 19713
CC(C)CC(=O)CN1C(=O)C2(OCCO2)c2ccccc21	Bead autofluor 23745
CC(C)(C)c1cc(=O)[nH]c(SCc2ccccc2Cl)n1	none
CCCn1c(=O)c(F)cn(Cc2ccc(OC)c([N+](=O)[O-])c2)c1=O	Bead autofluor 21734
CC(C)CC(=O)NC(Nc1ccccc1F)C(Cl)(Cl)Cl (stereo not given)	none
COc1ccc(OCC(=O)NNc2c3ccccc3nc3ccccc23)cc1	Bead autofluor 16716
Cc1oc(-c2cccc(Cl)c2)nc1CN1CCC(C(=O)N2CCN(c3ccccn3)CC2)CC1	none
CC1CCCCN1C(=O)CSc1nc2cc3c(cc2c(=O)n1Cc1ccc2c(c1)OCO2)OCO3 (stereo not given)	BoNT-A LC inh2 inconclusive, Bead autofluor 21942
CSc1nc2nc(-c3cccs3)cc(C(F)(F)F)c2c(=O)[nH]1	none
